The panel holds about 83,000 compounds, 20% with a hit somewhere; the sample as a whole holds those more often.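 A percent growth of 40 corresponds to 60% growth inhibition; 0 means no net growth; -100 means all cells died. Active threshold: below 10.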 Calls of active or inactive are those of the source.

The experiment relates to SN12C renal. In words: NCI-60 one-dose screen, 48 h (100 = growth as untreated, 0 = no growth, -100 = all killed). The note with it: 10 µM unless noted.
As for `COc1ccc(NC(=O)c2sc3c(=O)[nH]c(C(F)(F)F)nc3c2C)cc1`, the growth was 99.8% (inactive).
Then `O=C(Nc1cccc(Cl)c1)Nc1ccccc1Cl`, with 81.5% (inactive).
To `NC(=O)N/N=C\c1ccc([N+](=O)[O-])o1` belongs 104% (inactive).
Turning to `CCN(CC)Cc1cc(Nc2ccnc3ccc(OC)cc23)ccc1O`, the growth was 56.6% (inactive).
Then `CC(C)(C)c1nn(-c2ccccc2)c2c1C(=O)CSC(c1ccc3c(c1)OCO3)N2` (stereo unspecified), with 91.3% (inactive).
To `CN(C)N1C(=O)c2c(Cl)c(Cl)c(Cl)c(Cl)c2C1=O` belongs 103% (inactive); to `O=c1c2cc(Cl)ccc2oc2ccc(OCCCCCN3CCCCC3)cc12`, 65.1% (inactive); to `C=CCOc1ccc2c(C)cc(=O)oc2c1`, 115% (inactive).
To `O=C(CSc1nc2c(n1Nc1ccccc1)-c1ccccc1SC2)Nc1nccs1` belongs 95.3% (inactive); to `CCNC(=O)c1ccc2c(c1)nc(-c1ccc(Cl)cc1)n2-c1cc(C(C)(C)C)[nH]n1`, 76.4% (inactive); to `CC(C)CC1NC(=O)C(CC(C)C)N(CO)C1=O` (stereo unspecified), 99.4% (inactive).
As to `CCn1c(=O)c(C(=O)NCCCO)c(O)c2ccccc21`, the growth was 104% (inactive).
To `COc1cc(NCC(O)CN(CC(C)C)CC(C)C)c2ncccc2c1` (stereo unspecified) belongs 84.6% (inactive).
With `CC(=O)Nc1ccc(/C=N/N2CCCCCC2)cc1`, the growth was 83.3% (inactive).
To `O=c1oc2ccccc2cc1-c1cc(-c2ccc(-c3cc(-c4cc5ccccc5oc4=O)nc(-c4cc5ccccc5oc4=O)c3)cc2)cc(-c2cc3ccccc3oc2=O)n1` belongs 102% (inactive); to `CCN(CC)c1ccc(/C=N/N=C(N)N)cc1`, 67.3% (inactive).

For the origin of these results see PubChem BioAssay (NCI).
